# Test results from PubChem BioAssay.
# Assay: S6 kinase pathway phospho-S6 level changes – cell-based, A549, cytoblot, luminescence, serum-stimulated, primary screen (AID 1158);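 further: serum-stimulated A549 lung adenocarcinoma cells; signal is phosphorylated S6 detected by cytoblot immunostaining with HRP secondary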
# Settings: 5 h, higher = more signal
row,SMILES,z-score
1,[N-]=[N+]=Nc1ccccc1C[C@@]1(C(=O)NCC(O)CO)N=C(c2ccc(OCCCO)cc2)O[C@@H]1c1ccccc1 (some centres undefined),0.122
2,C=C(CCCC)/C(=C/C[C@H](OC(=O)c1ccncc1)c1cccc(OCCO)c1)c1cnc2ccccc2c1,-0.282
3,COCCOC(=O)N1C(=O)[C@@]2(c3cc(C#Cc4ccc(OC)cc4)ccc31)[C@H](c1ccc(OCCO)cc1)N1[C@H](c3ccccc3)[C@H](c3ccccc3)OC(=O)[C@H]1[C@@H]2C(=O)NC[C@H](O)c1ccccc1,-0.539
4,CCOC(=O)C1=CC[C@@H](c2ccc(OC)cc2)N(S(=O)(=O)c2ccc(C)cc2)[C@H]1c1ccc(C)cc1,-0.752
5,COCCOC(=O)N1C(=O)[C@@]2(c3cc(C#CCCO)ccc31)[C@H](c1ccc(OCCO)cc1)N1[C@H](c3ccccc3)[C@H](c3ccccc3)OC(=O)[C@H]1[C@@H]2C(=O)N1CCCCCCC1,-0.23
6,COC(=O)[C@@]1(Cc2ccc(F)cc2)[C@H]2c3cc(C(=O)N4CCCC4)n(Cc4cc(F)cc5c4OCOC5)c3C[C@H]2CN1C(=O)c1ccccc1,0.0568
7,C=C(CCCC)/C(=C/C[C@H](OC(=O)c1ccncc1)c1ccc(OCCO)cc1)c1cnc2ccccc2c1,-0.594
8,C=CCOC(=O)[C@@H]1[C@H]2C(=O)O[C@H](c3ccccc3)[C@H](c3ccccc3)N2[C@H](c2ccc(OCCOC(=O)[C@H]3C[C@H]4C(=O)N5CCC[C@H]5C(=O)N4[C@H]3c3cccc(OCCO)c3)cc2)[C@@]12C(=O)Nc1ccc(I)cc12,-0.101
9,COc1ccc([Si](C)(C)[C@H]2[C@H](CC(=O)N3Cc4ccccc4C[C@H]3CO)O[C@@]3(C(=O)N(C)c4c(Br)cc(C)cc43)[C@@H]2C)cc1,0.0914
